Potency and affinity values are given separately.

In the first assay the test system is Staphylococcus aureus. The following applies: Concentration 32 ug.mL-1; ASSAY_TEST Inhibition of Bacterial Growth; detection method Absorption (OD600); MEDIA CAMHB; plate type 384well; NBS; CORNING #3640; time 18 hr.
Consider `CC(CC(=O)NCCc1ccccc1)NC(=O)[C@H](O)C(C)(C)CO` (stereo partly specified), for which the Inhibition is recorded as 13.65%.
`CC(C)(C)C(O)C(=O)NCCC(=O)NCCc1ccccc1` (stereo unspecified): the Inhibition is given as 10.92%.
Regarding `CC(C)(CN)C(O)C(=O)NCCC(=O)NCCc1ccccc1` (stereo unspecified), the Inhibition is given as 10.68%.
For the molecule `CCCCCCNNC(=O)CCNC(=O)[C@H](O)C(C)(C)CO`, the Inhibition is 13.79%.
In the case of `CCCCCCCNC(=S)CCNC(=O)[C@H](O)C(C)(C)CO`, the Inhibition is recorded as 14.7%.
The same measure, in the same setting: under `CC(C)(CO)[C@H](O)C(=O)NCCc1cn(C[C@H]2O[C@@H](n3ccc(N)nc3=O)[C@H](O)[C@@H]2O)nn1` stands -0.66%.
Regarding `CC(C)(CO)[C@H](O)C(=O)NCCC(=O)NCc1cn(C[C@H]2O[C@@H](n3ccc(N)nc3=O)[C@H](O)[C@@H]2O)nn1`, the Inhibition is 2.11%.
`CC(C)(CO)[C@@H](O)C(=O)NCCC(=O)NNCc1ccccc1`: the Inhibition was found to be 15.8%.
On to `CC(C)(CO)[C@H](O)C(=O)NCc1cn(C[C@H]2O[C@@H](n3ccc(N)nc3=O)[C@H](O)[C@@H]2O)nn1`, for which the Inhibition is 13.05%.
As for `CC(C)(CO)[C@H](O)C(=O)NCCCc1cn(C[C@H]2O[C@@H](n3ccc(N)nc3=O)[C@H](O)[C@@H]2O)nn1`, the Inhibition is given as 12.15%.
Consider `CCCCCCCNC(=O)CCNC(=O)C(O)C(C)(C)C` (stereo unspecified), for which the Inhibition stood at 18.01%.
Consider `CCCCCCCNS(=O)(=O)CCNC(=O)[C@H](O)C(C)(C)CO`, for which the Inhibition was 15.67%.
The same measure, in the same setting: under `CC(C)(CO)[C@H](O)C(=O)NCCC(=O)OCc1cn(C[C@H]2O[C@@H](n3ccc(N)nc3=O)[C@H](O)[C@@H]2O)nn1` stands 8.97%.
With `CC(C)(CO)[C@@H](O)C(=O)N/C=C/C(=O)NCCc1ccccc1`, the Inhibition is reported as 31.24%.
Regarding `CC(C)(CO)[C@@H](O)C(=O)NCCC(=S)NCCc1ccccc1`, the Inhibition is recorded as 10.96%.
Consider `C#CCNC(=O)[C@H](O)C(C)(C)CO`, for which the Inhibition is 0.74%.
Turning to `CC(C)(COP(=O)(O)O)[C@@H](O)C(=O)NCCC(=O)NCCc1ccccc1`, the Inhibition was 15.25%.
Turning to `CC(C)(CO)C(O)C(=O)NCCCOP(=O)(O)OCC1OC(n2ccc(N)nc2=O)C(O)C1O` (stereo unspecified), the Inhibition is -4.3%.

The test system of a further assay is Escherichia coli. The following applies: Concentration 32 ug.mL-1; ASSAY_TEST Inhibition of Bacterial Growth; detection method Absorption (OD600); MEDIA CAMHB; plate type 384well; NBS; CORNING #3640; time 18 hr.
Regarding `CC(CC(=O)NCCc1ccccc1)NC(=O)[C@H](O)C(C)(C)CO` (stereo partly specified), the Inhibition is -6.39%.
In the case of `CC(C)(C)C(O)C(=O)NCCC(=O)NCCc1ccccc1` (stereo unspecified), the Inhibition is -6.19%.
`CC(C)(CN)C(O)C(=O)NCCC(=O)NCCc1ccccc1` (stereo unspecified): the Inhibition is reported as -6.66%.
With `CCCCCCNNC(=O)CCNC(=O)[C@H](O)C(C)(C)CO`, the Inhibition is given as -4.33%.
`CCCCCCCNC(=S)CCNC(=O)[C@H](O)C(C)(C)CO`: the Inhibition was -4.19%.
With `CC(C)(CO)[C@H](O)C(=O)NCCc1cn(C[C@H]2O[C@@H](n3ccc(N)nc3=O)[C@H](O)[C@@H]2O)nn1`, the Inhibition is on record as -7.3%.
Regarding `CC(C)(CO)[C@H](O)C(=O)NCCC(=O)NCc1cn(C[C@H]2O[C@@H](n3ccc(N)nc3=O)[C@H](O)[C@@H]2O)nn1`, the Inhibition is reported as -13.27%.
As to `CC(C)(CO)[C@@H](O)C(=O)NCCC(=O)NNCc1ccccc1`, the Inhibition is reported as -5.42%.
Regarding `CC(C)(CO)[C@H](O)C(=O)NCc1cn(C[C@H]2O[C@@H](n3ccc(N)nc3=O)[C@H](O)[C@@H]2O)nn1`, the Inhibition is -11.94%.
`CC(C)(CO)[C@H](O)C(=O)NCCCc1cn(C[C@H]2O[C@@H](n3ccc(N)nc3=O)[C@H](O)[C@@H]2O)nn1`: the Inhibition is listed as -9.07%.
For `CCCCCCCNC(=O)CCNC(=O)C(O)C(C)(C)C` (stereo unspecified), the Inhibition is on record as -4.21%.
Same read-out and setting: under `CCCCCCCNS(=O)(=O)CCNC(=O)[C@H](O)C(C)(C)CO` stands -4.61%; under `CC(C)(CO)[C@H](O)C(=O)NCCC(=O)OCc1cn(C[C@H]2O[C@@H](n3ccc(N)nc3=O)[C@H](O)[C@@H]2O)nn1`, -9.8%; under `CC(C)(CO)[C@@H](O)C(=O)N/C=C/C(=O)NCCc1ccccc1`, -5.06%.
On the same count and under the same terms, under `CC(C)(CO)[C@@H](O)C(=O)NCCC(=S)NCCc1ccccc1` stands -8.24%; under `C#CCNC(=O)[C@H](O)C(C)(C)CO`, 3.62%.
For the molecule `CC(C)(COP(=O)(O)O)[C@@H](O)C(=O)NCCC(=O)NCCc1ccccc1`, the Inhibition is listed as -8.26%.
Consider `CC(C)(CO)C(O)C(=O)NCCCOP(=O)(O)OCC1OC(n2ccc(N)nc2=O)C(O)C1O` (stereo unspecified), for which the Inhibition is listed as -11.28%.

The Inhibition is the relative decrease from the control value, in per cent.

(Values after ChEMBL document CHEMBL4513148, “CO-ADD screening of Stellenbosch University (South Africa) compounds”.)
